Assay results from the supplement of paper PMC8975748.
Structures can show the parent of a compound that is named as a salt. ± gives the standard deviation of the averaged measurements.

Columns and labels:
[1] = test system: Saccharomyces cerevisiae BY4741 SeMeCo community; assay: mean cell size (pixel area) (pixels); higher = larger cells; settings: 10 µM; 24 h; SM minimal medium
Summary of the method: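 For 24 h, 70 µl of yeast culture diluted to OD600 = 0.3 from an overnight preculture at OD600 = 1.0 was kept in SM medium in 384-well plates acoustically predosed with drug, final 10 µM. The strain was Saccharomyces cerevisiae BY4741 forming a fluorescent community of four plasmids, each complementing one auxotrophy and carrying a fluorescent marker. Automated confocal microscopy of paraformaldehyde-fixed cells, analysed in Harmony, provided mean cell pixel area per well, which was averaged over 3 replicates. Same SeMeCo high-content imaging drug screen: Selleck FDA-approved drugs at 10 µM, 24 h in SM medium, 384-well plates, 3 replicates.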

[2] = test system: Saccharomyces cerevisiae BY4741 SeMeCo community; assay: z-score of prototroph abundance vs DMSO median; higher = larger share of this subpopulation than in DMSO controls; settings: 10 µM; 24 h; SM minimal medium; subpopulation (auxotrophy): Prototroph
Summary of the method: (§1)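 Four plasmids, each restoring a single auxotrophy and encoding a distinct fluorescent protein, were carried by a Saccharomyces cerevisiae BY4741 community. After overnight growth to OD600 1.0 and dilution to 0.3, 70 µl per well was grown for 24 h in minimal SM medium on 384-well plates acoustically predosed with library drugs at 10 µM final. Following paraformaldehyde fixation, automated confocal microscopy was used, with single-auxotroph fluorescent strains defining thresholds and autofluorescence correction. Subpopulation abundance was then scored as a z-score against the vehicle-well median.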

[3] = test system: Saccharomyces cerevisiae BY4741 SeMeCo community; assay: z-score of subpopulation abundance vs DMSO median, subpopulation auxotrophic for M; higher = larger share of this subpopulation than in DMSO controls; settings: 10 µM; 24 h; SM minimal medium; subpopulation (auxotrophy): M
Summary of the method: as §1

[4] = test system: Saccharomyces cerevisiae BY4741 SeMeCo community; assay: z-score of subpopulation abundance vs DMSO median, subpopulation auxotrophic for L; higher = larger share of this subpopulation than in DMSO controls; settings: 10 µM; 24 h; SM minimal medium; subpopulation (auxotrophy): L
Summary of the method: as §1

[5] = test system: Saccharomyces cerevisiae BY4741 SeMeCo community; assay: z-score of subpopulation abundance vs DMSO median, subpopulation auxotrophic for U; higher = larger share of this subpopulation than in DMSO controls; settings: 10 µM; 24 h; SM minimal medium; subpopulation (auxotrophy): U
Summary of the method: as §1

[6] = test system: Saccharomyces cerevisiae BY4741 SeMeCo community; assay: z-score of subpopulation abundance vs DMSO median, subpopulation auxotrophic for H; higher = larger share of this subpopulation than in DMSO controls; settings: 10 µM; 24 h; SM minimal medium; subpopulation (auxotrophy): H
Summary of the method: as §1

[7] = test system: Saccharomyces cerevisiae BY4741 SeMeCo community; assay: z-score of subpopulation abundance vs DMSO median, subpopulation auxotrophic for LM; higher = larger share of this subpopulation than in DMSO controls; settings: 10 µM; 24 h; SM minimal medium; subpopulation (auxotrophy): LM
Summary of the method: as §1

[8] = test system: Saccharomyces cerevisiae BY4741 SeMeCo community; assay: z-score of subpopulation abundance vs DMSO median, subpopulation auxotrophic for UM; higher = larger share of this subpopulation than in DMSO controls; settings: 10 µM; 24 h; SM minimal medium; subpopulation (auxotrophy): UM
Summary of the method: as §1

[9] = test system: Saccharomyces cerevisiae BY4741 SeMeCo community; assay: z-score of subpopulation abundance vs DMSO median, subpopulation auxotrophic for HL; higher = larger share of this subpopulation than in DMSO controls; settings: 10 µM; 24 h; SM minimal medium; subpopulation (auxotrophy): HL
Summary of the method: as §1

[10] = test system: Saccharomyces cerevisiae BY4741 SeMeCo community; assay: z-score of subpopulation abundance vs DMSO median, subpopulation auxotrophic for HLU; higher = larger share of this subpopulation than in DMSO controls; settings: 10 µM; 24 h; SM minimal medium; subpopulation (auxotrophy): HLU
Summary of the method: as §1

[11] = test system: Saccharomyces cerevisiae BY4741 SeMeCo community; assay: z-score of subpopulation abundance vs DMSO median, subpopulation auxotrophic for HLM; higher = larger share of this subpopulation than in DMSO controls; settings: 10 µM; 24 h; SM minimal medium; subpopulation (auxotrophy): HLM
Summary of the method: as §1

[12] = test system: Saccharomyces cerevisiae BY4741 SeMeCo community; assay: z-score of subpopulation abundance vs DMSO median, subpopulation auxotrophic for HUM; higher = larger share of this subpopulation than in DMSO controls; settings: 10 µM; 24 h; SM minimal medium; subpopulation (auxotrophy): HUM
Summary of the method: as §1

[13] = test system: Saccharomyces cerevisiae BY4741 SeMeCo community; assay: z-score of subpopulation abundance vs DMSO median, subpopulation auxotrophic for LUM; higher = larger share of this subpopulation than in DMSO controls; settings: 10 µM; 24 h; SM minimal medium; subpopulation (auxotrophy): LUM
Summary of the method: as §1

[14] = test system: Saccharomyces cerevisiae BY4741 SeMeCo community; assay: z-score of subpopulation abundance vs DMSO median, subpopulation auxotrophic for HLUM; higher = larger share of this subpopulation than in DMSO controls; settings: 10 µM; 24 h; SM minimal medium; subpopulation (auxotrophy): HLUM
Summary of the method: as §1

[15] = test system: Saccharomyces cerevisiae BY4741 SeMeCo community; assay: z-score of subpopulation abundance vs DMSO median, subpopulation auxotrophic for HM; higher = larger share of this subpopulation than in DMSO controls; settings: 10 µM; 24 h; SM minimal medium; subpopulation (auxotrophy): HM
Summary of the method: as §1

[16] = test system: Saccharomyces cerevisiae BY4741 SeMeCo community; assay: z-score of subpopulation abundance vs DMSO median, subpopulation auxotrophic for HU; higher = larger share of this subpopulation than in DMSO controls; settings: 10 µM; 24 h; SM minimal medium; subpopulation (auxotrophy): HU
Summary of the method: as §1

SMILES	mean cell size [1]	z-score of prototroph abundance [2]	z-score of subpopulation abundance [3]	z-score of subpopulation abundance [4]	z-score of subpopulation abundance [5]	z-score of subpopulation abundance [6]	z-score of subpopulation abundance [7]	z-score of subpopulation abundance [8]	z-score of subpopulation abundance [9]	z-score of subpopulation abundance [10]	z-score of subpopulation abundance [11]	z-score of subpopulation abundance [12]	z-score of subpopulation abundance [13]	z-score of subpopulation abundance [14]	z-score of subpopulation abundance [15]	z-score of subpopulation abundance [16]
COc1c(N2CCNC(C)C2)c(F)cc2c(=O)c(C(=O)O)cn(C3CC3)c12 (stereo not drawn) [Gatifloxacin]	12.4 ± 0.17	-0.15	-0.13	-0.51	0.81	-0.44	-0.79	0.32	-0.93	-0.36	-0.34	0.51	-0.33	-0.38		
Cn1nnc(-c2ccc(-c3ccc(N4C[C@H](COP(=O)(O)O)OC4=O)cc3F)cn2)n1 [Tedizolid Phosphate]		1.14	-0.15	-1.36	0.63	-0.61	-2.14	-0.77	-0.86	-0.8	-0.8	-0.98		-0.73	-0.87	-0.46
Cc1nc(=O)c2cc(CN(C)c3ccc(C(=O)N[C@@H](CCC(=O)O)C(=O)O)s3)ccc2[nH]1 [Raltitrexed]	13.1 ± 0.36	1.91	0.3	-0.42	-1.11	-0.94		-2.8	-0.37	-0.94	-0.97	-1.9	-2.16	-1.38	-0.66	-2.1
COc1ccc([C@@H]2Sc3ccccc3N(CCN(C)C)C(=O)[C@@H]2OC(C)=O)cc1 [Diltiazem HCl]	12.5 ± 0.27	0.76	-0.12	0.4	-0.19	-0.4	0.01	-0.21	-0.78	0.03	-0.37	-0.36	-0.24	-0.3	-0.74	
COC(=O)C1=C(C)NC(C)=C(C(=O)OC)C1c1ccccc1[N+](=O)[O-] [Nifedipine]			0.13	0.52	0.12	0.64	0.48	0.26	-0.95	1.29	0.5		0.34	1.1	-0.14	-0.68
C=C1CCC2C(C)(CO)C(O)CCC2(C)C1CC=C1C=COC1=O (stereo not drawn) [Dehydroandrographolide]		-0.69	0.35	1.46	-0.43	0.8	1.74	0.16		0.64	0.5		1.23			0.11
CC(=O)OCC[N+](C)(C)C [Acetylcholine iodide]	12.42 ± 0.1	1.05	-0.32	-0.73	0.13	-0.21	-0.62	-0.32		0.05	-1.52		-1.27	-1.3	-1.48	-0.12
CNCCCC1c2ccccc2C=Cc2ccccc21 [Protriptyline hydrochloride]	12.4 ± 0.15	-0.57	-0.4	-0.45	0.84	0.19	-0.93	0.52	0.25	0.54	-0.07	0.54	0.28		-0.42	0.37
CC(C(O)c1ccc(O)cc1)N1CCC(Cc2ccccc2)CC1 (stereo not drawn) [Ifenprodil Tartrate]	12.5 ± 0.24		-0.68	-0.15	0.69	-0.73		-0.03	-1.19	-1.12	-0.92	-1.27	-0.99	-1.11	-0.88	
Nc1cc(C(Cl)=C(Cl)Cl)c(S(N)(=O)=O)cc1S(N)(=O)=O [Clorsulon]		-0.96	-0.33	0.16	0.03	0.76		0.16		0.22	0.02	0.92	1.09	0.24	0.02	0.32
O=C1NC(=O)C(c2ccccc2)(c2ccccc2)N1 [Phenytoin]	12.39 ± 0.12	-0.03	0.07	-0.25	0.51	-0.22	0.5	0.49	-0.93	-0.45	-0.09				-0.81	-0.49
CO/N=C(\C(=O)N[C@@H]1C(=O)N2C(C(=O)O)=C(CSc3nnnn3C)CS[C@H]12)c1csc(N)n1 [Cefmenoxime hydrochloride]	12.5 ± 0.38	-0.33	0.36	-0.06	-0.34	0.02	0.27	0.4	-0.51	-0.51	-0.86	-0.02	-0.46		0.28	-0.46
O=C1CCc2cc(OCCCCc3nnnn3C3CCCCC3)ccc2N1 [Cilostazol]	12.32 ± 0.082		-0.68	0.75	-0.86	0.02			-0.05	-0.44	-0.55	-0.31	-0.52		-0.41	-0.16
CCN[C@@H]1C[C@H](N)[C@@H](O[C@H]2OC(CN)=CC[C@H]2N)[C@H](O)[C@H]1O[C@H]1OC[C@](C)(O)[C@H](NC)[C@H]1O [Netilmicin Sulfate]	12.1 ± 0.17	-0.66	1.38	-0.06	0.67	-0.25	0.44	0.17	-0.24	0.09	1.14		0.72	0.72	0.03	
CCN1CCN(c2cc3c(cc2F)c(=O)c(C(=O)O)cn3C2CC2)CC1 [Enrofloxacin]		0.16	0.24	-0.5	0.01	-0.13		0	-0.47	-0.04	0.21	0.02	-0.06	-0.35		0.07
C[C@@H]1[C@H](O)[C@@H](C)/C=C/C=C/C=C/C=C/C=C/C=C/C=C/[C@H](O[C@@H]2O[C@H](C)[C@@H](O)[C@H](N)[C@@H]2O)C[C@@H]2O[C@](O)(C[C@@H](O)C[C@@H](O)[C@H](O)CC[C@@H](O)C[C@@H](O)CC(=O)O[C@H]1C)C[C@H](O)[C@H]2C(=O)O [Amphotericin B]	9.69 ± 0.22	-19.9	-8.72	-2.03	-0.38	-5.04	-0.85	29.4	8.48	31.3	12.6		29.1	163		10.5
